PLK1 PBD inh: qHTS for Inhibitors of PLK1-PDB (polo-like kinase 1 - polo-box domain): Primary Screen. Potency, µM, hits mostly inhibitors. AID 720504, 2013. Serine/threonine-protein kinase PLK1 (Homo sapiens), P53350. actives 2.8% (n = 360,000). Plk1 PBD binding of FITC phosphopeptide, fluorescence polarization; also: series mostly up to about 57 µM; nearly all actives have a fitted effect of over 65% in size
HP1b chromo inh: HTS for Inhibitors of HP1-beta Chromodomain Interactions with Methylated Histone Tails; Potency, µM (doses to about 114 µM), hits mostly inhibitors; Chromobox protein homolog 1 (Homo sapiens), P83916; AID 540317, 2011; actives 0.56% (n = 390,000); AlphaScreen HP1-beta / biotin-H3K9me3 peptide binding; also: nearly all actives have a fitted effect of over 70% in size
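Compound inhibition of the preformed complex between 50 nM HP1-beta and 50 nM biotinylated H3K9me3 peptide was read by AlphaScreen. Buffer was PBS pH 7.4 with 0.01% Tween-20. Incubations ran 30 min at room temperature, with 10 ug/mL donor/acceptor beads.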
Sfp PPTase inh: qHTS Assay for Inhibitors of Bacillus subtilis Sfp phosphopantetheinyl transferase (PPTase); 4'-phosphopantetheinyl transferase ffp (Bacillus subtilis), Q9F4F7; actives 3.5% (n = 310,000); AID 1490, 2009; Potency, µM, hits mostly inhibitors; Biochemical Sfp PPTase activity, qHTS;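 also: the enzyme is Sfp with the accession as filed and its product quenches rhodamine fluorescence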
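Sfp 15 nM + cpd, 15 min RT; start w/ rhodamine-CoA 5 uM, BHQ-2-YbbR 12.5 uM (final); 50 mM Hepes pH 7.6, 10 mM MgCl2, 0.01% NP-40, 0.01% BSA; read 525/598 nm at 0 and 30 min.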
JMJD2A Tudor: qHTS Assay for Inhibitors of JMJD2A-Tudor Domain. Lysine-specific demethylase 4A (Homo sapiens), O75164. AlphaScreen JMJD2A-Tudor / H3K4me3 peptide binding. Potency, µM (doses to about 114 µM), most hits filed as inhibitors. actives 4.4% (n = 390,000); also: nearly all actives have a fitted effect of over 50% in size
Target sequence (O75164 whole entry, looked up, the tested form may be a part): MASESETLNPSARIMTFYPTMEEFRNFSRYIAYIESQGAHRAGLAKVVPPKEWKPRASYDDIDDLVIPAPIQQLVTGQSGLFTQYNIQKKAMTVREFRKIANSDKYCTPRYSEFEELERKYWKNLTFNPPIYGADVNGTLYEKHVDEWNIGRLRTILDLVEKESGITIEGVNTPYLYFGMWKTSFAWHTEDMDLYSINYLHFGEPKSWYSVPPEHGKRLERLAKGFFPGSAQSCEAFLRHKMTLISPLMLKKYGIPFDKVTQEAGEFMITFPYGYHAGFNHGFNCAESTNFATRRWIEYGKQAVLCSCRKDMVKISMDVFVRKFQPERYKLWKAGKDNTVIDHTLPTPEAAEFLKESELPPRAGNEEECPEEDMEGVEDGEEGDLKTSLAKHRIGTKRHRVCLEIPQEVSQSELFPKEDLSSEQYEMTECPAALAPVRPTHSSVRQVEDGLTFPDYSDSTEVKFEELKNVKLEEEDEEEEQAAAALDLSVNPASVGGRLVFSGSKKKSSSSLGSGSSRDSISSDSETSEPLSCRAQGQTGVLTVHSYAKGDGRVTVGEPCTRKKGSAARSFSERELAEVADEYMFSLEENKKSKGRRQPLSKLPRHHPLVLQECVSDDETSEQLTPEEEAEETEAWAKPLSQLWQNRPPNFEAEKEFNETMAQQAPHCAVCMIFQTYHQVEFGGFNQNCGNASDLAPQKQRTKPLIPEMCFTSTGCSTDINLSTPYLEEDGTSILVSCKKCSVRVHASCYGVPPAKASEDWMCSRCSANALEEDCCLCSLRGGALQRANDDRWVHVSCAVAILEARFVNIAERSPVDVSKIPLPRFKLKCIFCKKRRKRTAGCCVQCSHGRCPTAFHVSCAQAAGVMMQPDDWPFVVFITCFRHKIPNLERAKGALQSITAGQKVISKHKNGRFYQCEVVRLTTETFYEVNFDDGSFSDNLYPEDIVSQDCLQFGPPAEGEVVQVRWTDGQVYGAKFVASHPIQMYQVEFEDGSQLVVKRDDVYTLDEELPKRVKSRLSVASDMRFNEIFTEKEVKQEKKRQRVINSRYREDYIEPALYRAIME
BAZ2B inh: qHTS Assay for Inhibitors of BAZ2B; Potency, µM (titrated, usually from 114 µM), hits mostly inhibitors; AlphaScreen BAZ2B-H3K14Ac peptide displacement; Bromodomain adjacent to zinc finger domain protein 2B (Homo sapiens), Q9UIF8; actives 4.4% (n = 360,000); also: nearly all actives have a fitted effect of over 60% in size
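AlphaScreen luminescence quantifies BAZ2B engagement of H3K14Ac peptide; the protein and biotinylated peptide are both at 50 nM final, buffer PBS pH 7.4 with 0.01% Tween-20, all steps at room temperature.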
G9a inh: qHTS Assay for Inhibitors of Histone Lysine Methyltransferase G9a. Histone-lysine N-methyltransferase EHMT2 (Homo sapiens), Q96KQ7. G9a H3K9 monomethylation, AlphaScreen, 2 h. Potency, µM (top dose mostly 102 µM), actives largely listed as inhibitors. actives 8.8% (n = 350,000); also: nearly all actives have a fitted effect of over 75% in size
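Compounds were preincubated with 20 nM G9a for 15 min, after which biotinylated H3K9 peptide (500 nM) and SAM (20 uM) started a 2 h room-temperature reaction. Monomethylated product was quantified by antibody-based AlphaScreen chemiluminescence.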
Hits are given with their value; 0 = inactive; ? = inconclusive; - = no result given; [ ] = dose if it differs, or a comment. A selection: hits, their analogues and other compounds. The true share with any hit is near 12%. Calls follow the shape of the dose curve; as a rule, active = well fitted curve in the direction sought with a large enough effect; inconclusive = small, poorly fitted or top-dose-only effect, or another doubt; inactive = no such curve, though single readings can be large; an effect the other way counts as inactive or inconclusive.

SMILES	PLK1 PBD inh	HP1b chromo inh	Sfp PPTase inh	JMJD2A Tudor	BAZ2B inh	G9a inh
O=C(NCCOc1ccccc1)C1CCCCC1	0	0	0	0	0	0
COc1cc(F)c(S(=O)(=O)N2CCCN(S(=O)(=O)c3ccc4c(c3)OCCO4)CC2)c(F)c1	-	-	-	0	-	-
CCNC(=S)/N=C(/Nc1ccccc1)Nc1nc(C)cc(C)n1	0	0	4.5µM	0	?	-
S=c1[nH]nc(CCc2ccccc2)n1-c1ccc(Cl)cc1	?	0	?	?	0	?
Cc1ccccc1-c1nc(SCc2cccnc2)c2c(=O)n(C)c(=O)n(C)c2n1	0	0	0	0	0	56µM
COCCCNC(=O)c1ccc2sc([C@@H]3O[C@H](CO)[C@H](O)[C@H](O)[C@H]3O)nc2c1	0	-	-	-	-	-
COc1ccc(NC(=O)c2oc3ccccc3c2NC(=O)Cc2coc3ccc(C)cc23)cc1	-	0	-	0	0	0
C[C@@H]1CCC[C@]2(O[C@@H](CCO)C[C@@H](O)[C@@H]2O)O1	0	0	-	0	-	-
O=c1[nH]c2ccccc2n2c(=S)[nH]nc12	0	0	0	3.5µM	0	-
CCOc1ccc(NS(=O)(=O)c2ccc3[nH]cc(C(=O)N(C)Cc4ccccc4)c(=O)c3c2)cc1	-	0	-	0	?	?
CCOc1ccc(CNS(=O)(=O)c2ccc3[nH]c4c(c3c2)CCCC4)cc1OC	-	?	-	?	44.7µM	?
O=C(N/C=C\c1ccccc1)NCc1ccc(Cl)cc1	0	0	0	0	0	?
CC1NC(=O)NC1CCCCCC(=O)Nc1ccc(F)cc1 (stereo not drawn)	0	?	0	0.316µM	0	?
CC(=O)Nc1ccc(S(=O)(=O)N2CCN(Cc3ccncc3)CC2)cc1	0	0	0	0	0	?
CCCOc1ccc(-c2nc(SCc3ccccc3)[nH]c(=O)c2C#N)cc1OC	26.7µM	0	0	?	0	?
Cc1ccc(/C=C/C(=O)Nc2ccccc2C(N)=O)o1	-	0	-	0	0	10µM
CCOC(=O)c1c(NC(=O)CSc2ncn[nH]2)sc(C(C)=O)c1C	0	0	0	0	56.2µM	0
O=C(/C=C/c1cc2ccccc2o1)c1ccccc1O	0	?	0	20µM	8.9µM	-
c1ccc(CCc2nn3c(-c4ccncc4)nnc3s2)cc1	27µM	0	?	0	0	?
COc1ccc(N2CCN(C(=O)c3ccccc3F)CC2)c([N+](=O)[O-])c1	8.44µM	?	0	0[11.4 µM]	?	50.1µM
Cc1ccc(OCC(=O)Nc2ccc(S(=O)(=O)Nc3ccccn3)cc2)cc1C	0	0	0	0	0	50.1µM
Cc1ccc2nc3c(cc(C(=O)NCC4CCCO4)c(=N)n3CCCOC(C)C)c(=O)n2c1 (stereo not drawn)	0	0	0	?	0	56µM
O=C(N/N=C/c1c(O)ccc2ccccc12)c1cccc(C(F)(F)F)c1	0	0	0	0	0	0
C[C@@H]1/C=C\CC(=O)OC[C@H](C)C(=O)N[C@@H](C)C(=O)OC1	-	-	0	-	-	-
CCCCNc1ccc2c(c1)C1CC2CCN1C(=O)OCc1ccccc1 (stereo not drawn)	0	0	-	25µM	-	-
O=C(NNc1c(Cl)cccc1Cl)c1cccs1	0	0	0	?	0	11.2µM
Cc1cc(SCCC(=O)O)nc2c(C)cccc12	0	0	0	0	0	79µM
Cc1c(C(=O)N2CCC(C)CC2)c(S(=O)(=O)N(Cc2ccccc2)C(C)(C)C)c(C)n1C	-	0	-	0	0	0[12.7 µM]

Source: PubChem BioAssay (National Center for Advancing Translational Sciences (NCATS))
